Experimental data published in publication PMC5540273 (PLoS ONE, 2017).

Assays:
Settings in all cases: concentration: 1 μM,replicates: in singlicate; n = 1
FGFR1 = test system: FGFR1
FGFR2 = test system: FGFR2
FGFR3 = test system: FGFR3
FGFR4 = test system: FGFR4
FGR = test system: FGR
FLT1 = test system: FLT1
FLT3-autoinhibited = test system: FLT3-autoinhibited
FLT3 = test system: FLT3
FLT4 = test system: FLT4
FRK = test system: FRK
FYN = test system: FYN
GAK = test system: GAK
GCN2(Kin.Dom.2,S808G) = test system: T1, GCN2(Kin.Dom.2,S808G)
T1 construct: gene EIF2AK4

GRK1 = test system: GRK1
GRK2 = test system: T2, GRK2
T2 construct: gene ADRBK1

GRK3 = test system: T3, GRK3
T3 construct: gene ADRBK2

GRK4 = test system: GRK4
GRK7 = test system: GRK7
GSK3A = test system: GSK3A
GSK3B = test system: GSK3B
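Further: KINOMEscan kinase panel screen.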

SMILES	%Inh (FGFR1)	%Inh (FGFR2)	%Inh (FGFR3)	%Inh (FGFR4)	%Inh (FGR)	%Inh (FLT1)	%Inh (FLT3-autoinhibited)	%Inh (FLT3)	%Inh (FLT4)	%Inh (FRK)	%Inh (FYN)	%Inh (GAK)	%Inh (GCN2(Kin.Dom.2,S808G))	%Inh (GRK1)	%Inh (GRK2)	%Inh (GRK3)	%Inh (GRK4)	%Inh (GRK7)	%Inh (GSK3A)	%Inh (GSK3B)
C[C@@H]1CNc2c(sc3ccc4nc(-c5ccncc5)ccc4c23)C(=O)N1	9%	0%	0%	26%	40%	3%	0%	0%	4%	10%	0%	13%	0%	34%	18%	0%	2%	29%	0%	3%
Cc1nnc(-c2ccc3occ(-c4ccc(S(C)=O)cc4)c3n2)o1 (centres unmarked)	0%	0%	0%	0%	25%	0%	0%	0%	0%	0%	0%	5%	0%	0%	0%	0%	33%	0%	40%	0%
Cc1cccc2c(-c3ccncc3)c(-c3ccc(F)cc3)nn12.Cl [GW461487]	0%	33%	4%	9%	2%	8%	0%	0%	0%	0%	4%	67%	1%	0%	0%	21%	100%	0%	12%	10%
CN(c1cccc(CNc2nc(Nc3ccc4c(c3)CC(=O)N4)ncc2C(F)(F)F)c1)S(C)(=O)=O	26%	31%	11%	0%	25%	35%	39%	98.7%	38%	0%	0%	33%	10%	25%	0%	0%	19%	0%	35%	0%
NC(=O)Nc1sc(-c2ccc(F)cc2)cc1C(N)=O [GW789449]	36%	7%	10%	0%	45%	28%	5%	50%	31%	0%	20%	37%	34%	12%	0%	0%	87%	26%	0%	17%
O=C(NCC1CC1)c1ccc(-c2cc(C(=O)NC3CC3)ccc2F)cc1 [GW810445]	0%	0%	0%	0%	0%	0%	0%	12%	0%	2%	0%	0%	0%	1%	19%	0%	0%	0%	0%	0%
COc1cc2nccc(Nc3ccc(Oc4ccccc4)cc3)c2cc1OC.Cl [GI261656]	0%	0%	1%	0%	95.5%	20%	0%	69%	50%	66%	86%	0%	5%	0%	0%	24%	0%	0%	6%	13%
Cc1ccc(C(=O)Nc2ccc(Oc3ccc4nc(NC(=O)C5CC5)cn4c3)c(F)c2)c(=O)n1-c1ccccc1	0%	23%	11%	1%	91%	67%	62%	98.5%	100%	64%	31%	0%	72%	0%	0%	0%	13%	0%	39%	0%
O=C(Nc1cccc(Oc2ccc3nccn3n2)c1)Nc1cccc(C(F)(F)F)c1	29%	4%	0%	0%	18%	93.2%	0%	59%	99%	77%	31%	4%	27%	0%	0%	0%	1%	0%	0%	0%
CS(=O)c1ccc(-c2coc3ccc(-c4n[nH]c(=O)o4)cc23)cc1 (centres unmarked)	5%	8%	3%	0%	0%	19%	0%	16%	3%	0%	0%	0%	21%	6%	0%	30%	19%	15%	93.3%	15%
